Data: the antibiotic and cytotoxicity screens of Wong et al. (2023)
Out of some 39,000 compounds screened, about 3,300 (8.5%) were called active. The list comes from a sample in which actives are over-represented; it also holds similar structures and randomly drawn compounds.

tested on: HepG2; experiment: cytotoxicity call (relative viability < 0.9); conditions: 10 µM

SMILES	cytotoxicity call
C[C@@H]1CN([C@@H](C)CO)C(=O)c2cc(C#Cc3cccnc3)cnc2O[C@@H]1CN(C)S(=O)(=O)c1ccccc1F	inactive
C[C@H](CO)N1C[C@H](C)[C@@H](CN(C)C(=O)Nc2ccccc2)Oc2ccc(NC(=O)CCCCCC(=O)Nc3ccccc3N)cc2CC1=O	inactive
CC(C)NC(=O)N(C)C[C@@H]1OCCCC[C@@H](C)Oc2ccc(NC(=O)Nc3cccc4ccccc34)cc2C(=O)N([C@H](C)CO)C[C@@H]1C	inactive
C[C@H]1CN([C@@H](C)CO)C(=O)Cc2cc(NC(=O)CCN3CCOCC3)ccc2O[C@H]1CN(C)Cc1ccc(C(=O)O)cc1	inactive
Cc1noc(C)c1S(=O)(=O)Nc1ccc2c(c1)CC(=O)N([C@H](C)CO)C[C@H](C)[C@H](CN(C)C(=O)Nc1ccccc1)O2	inactive
O.O=C(O)C1C(O)CCC2CN3CCc4c([nH]c5ccccc45)C3CC21 (configuration not stated)	inactive
C[C@@H]1CN([C@@H](C)CO)C(=O)c2cc(NC(=O)Cn3cnnn3)ccc2O[C@H]1CN(C)Cc1ccc(-c2ccccc2)cc1	inactive
C[C@H]1CN([C@@H](C)CO)C(=O)Cc2cc(NC(=O)Cc3cn(C)c4ccccc34)ccc2O[C@H]1CN(C)S(=O)(=O)c1cn(C)cn1	inactive
O=C(C[C@H]1CC[C@@H](NC(=O)c2cnccn2)[C@H](CO)O1)NCc1ccccc1F	inactive
C[C@@H]1CCCCO[C@@H](CN(C)CC2CCCCC2)[C@@H](C)CN([C@@H](C)CO)C(=O)c2cc(NC(=O)Nc3cccc4ccccc34)ccc2O1	active
CNCC(O)c1ccc(O)c(O)c1.O=C(O)C(O)C(O)C(=O)O (configuration not stated)	active
C[C@H](CO)N1C[C@H](C)[C@H](CN(C)S(=O)(=O)c2ccc(F)cc2)Oc2c(NC(=O)c3cnccn3)cccc2C1=O	inactive
COc1ccc(NC(=O)Nc2ccc3c(c2)C(=O)N([C@H](C)CO)C[C@H](C)[C@H](CN(C)Cc2ccc(C(=O)Nc4ccccc4N)cc2)O3)cc1	inactive
O=C1O[C@@H](c2ccccc2)[C@@H](c2ccccc2)N2[C@@H](c3ccc(OCCO)cc3)[C@]3(C(=O)Nc4ccc(C#CC5=CCCCC5)cc43)[C@@H](C(=O)N3CCCCCCC3)[C@H]12	active
C[C@@H]1CN([C@H](C)CO)C(=O)c2cccc(NS(=O)(=O)c3ccc(Cl)cc3)c2O[C@H]1CN(C)Cc1ccc(-c2ccccc2)cc1	inactive
C[C@@H]1CN([C@H](C)CO)C(=O)c2cc(NC(=O)Nc3ccccc3)ccc2O[C@@H](C)CCCCO[C@H]1CN(C)Cc1ccc2c(c1)OCO2	inactive
O=C(C[C@@H]1C[C@@H]2c3cc(NS(=O)(=O)c4ccc(F)cc4)ccc3O[C@@H]2[C@H](CO)O1)NCc1ccncc1	inactive
Cn1c(=O)cc(N2CCCC(N)C2)n(Cc2ccccc2C#N)c1=O.O=C(O)c1ccccc1 (configuration not stated)	active
C[C@@H]1CN([C@@H](C)CO)C(=O)c2cc(NC(=O)Cn3cnnn3)ccc2O[C@@H]1CN(C)C(=O)Nc1cccc2ccccc12	inactive
C[C@@H]1CN([C@@H](C)CO)C(=O)c2cc(NS(=O)(=O)c3ccccc3)ccc2O[C@H]1CN(C)Cc1ccc(-c2ccccc2)cc1	active
C[C@@H]1CCCCO[C@H](CN(C)C(=O)Nc2cccc3ccccc23)[C@@H](C)CN([C@H](C)CO)C(=O)c2cc(NS(=O)(=O)c3cccs3)ccc2O1	inactive
C[C@@H]1CN([C@@H](C)CO)S(=O)(=O)c2ccc(C#Cc3ccncc3)cc2O[C@@H]1CN(C)C(=O)c1ccncc1	inactive

SMILES	cytotoxicity call
C[C@H]1CN([C@@H](C)CO)C(=O)c2cccc(NS(=O)(=O)c3ccc(Cl)cc3)c2O[C@@H]1CN(C)Cc1ccc(C(=O)Nc2ccccc2N)cc1	inactive
O=C(O)c1cc(N=Nc2ccc(S(=O)(=O)Nc3ccccn3)cc2)ccc1O	inactive
Cc1ccc(S(=O)(=O)N2CCNCC2)cc1	inactive
C[C@H](CO)N1C[C@H](C)[C@@H](CN(C)S(=O)(=O)c2ccccc2F)Oc2ncc(C#Cc3ccccc3)cc2C1=O	inactive
COc1ccc(C#Cc2ccc([C@@H]3[C@H](CO)N4CCCCN(S(=O)(=O)c5cn(C)cn5)C[C@@H]34)cc2)cc1	active
CN([C@@H](c1ccccc1)c1ccccn1)S(=O)(=O)c1cn(C)c(=O)n(C)c1=O	inactive
COc1cccc(S(=O)(=O)N[C@@H]2CC[C@H](CCn3cc(-c4ccccc4OC)nn3)O[C@@H]2CO)c1	inactive
O=C(C[C@H]1CC[C@H]2[C@@H](COC[C@@H](O)CN2S(=O)(=O)c2cccc(Cl)c2)O1)NCc1ccc2c(c1)OCO2	inactive
COc1ccc2c3c([nH]c2c1)[C@H](CO)N(C[C@]13CN(Cc2ccccc2)C1)S(=O)(=O)c1cn(cn1)C	inactive
C[C@@H]1CN([C@H](C)CO)C(=O)Cc2cc(NC(=O)Cc3ccccc3)ccc2O[C@@H]1CN(C)Cc1ccc(Cl)c(Cl)c1	active
N[C@@H](C(=O)O)[C@@H](O)[C@H](O)[C@H](O)CO	inactive
COc1ccc(CN(C)C[C@@H]2OCCCC[C@H](C)Oc3ccc(NC(=O)Nc4ccc(F)cc4)cc3C(=O)N([C@@H](C)CO)C[C@H]2C)cc1	inactive
COc1ccc(S(=O)(=O)Nc2ccc3c(c2)C(=O)N([C@@H](C)CO)C[C@@H](C)[C@H](CN(C)C(=O)C2CCCCC2)OCCCC[C@@H](C)O3)cc1	inactive
Cc1noc(C)c1NC(=O)Nc1cccc2c1O[C@H](CN(C)C(=O)Nc1ccc(C(F)(F)F)cc1)[C@@H](C)CN([C@@H](C)CO)C2=O	inactive
COc1ccc(S(=O)(=O)N(C)C[C@H]2OCCCC[C@@H](C)Oc3ccc(NC(=O)c4ccccc4)cc3C(=O)N([C@@H](C)CO)C[C@H]2C)cc1	inactive
Cc1noc(C)c1NC(=O)Nc1ccc2c(c1)C(=O)N([C@@H](C)CO)C[C@H](C)[C@H](CN(C)Cc1ccc(C(F)(F)F)cc1)OCCCC[C@@H](C)O2	inactive
COc1ccc(S(=O)(=O)Nc2ccc3c(c2)C(=O)N([C@H](C)CO)C[C@H](C)[C@H](CN(C)C(=O)Nc2ccc(F)cc2)OCCCC[C@@H](C)O3)cc1	inactive
CCOC(=O)N(C)C[C@H]1OCc2cn(nn2)CCCC(=O)N([C@H](C)CO)C[C@@H]1C	inactive
C[C@@H]1CN([C@@H](C)CO)C(=O)c2cccc(NS(=O)(=O)c3ccc(Cl)cc3)c2O[C@@H]1CN(C)Cc1ccc(-c2ccccc2)cc1	active
C[C@@H]1CN([C@H](C)CO)C(=O)Cc2cc(NC(=O)Nc3ccc(C(F)(F)F)cc3)ccc2O[C@@H]1CN(C)Cc1ccncc1	active
Fc1ccccc1[C@H]1Nc2ccc3ccccc3c2[C@H]2C=CC[C@@H]21	inactive
COc1ccccc1C#Cc1cnc2c(c1)C(=O)N([C@@H](C)CO)C[C@H](C)[C@H](CN(C)S(=O)(=O)c1cn(C)cn1)O2	inactive

SMILES	cytotoxicity call
O=C(Nc1ccccc1C(=O)O)c1nnc[nH]1	inactive
CO[C@@H]1CN(C)C(=O)c2cc(NS(=O)(=O)c3cn(C)cn3)ccc2OC[C@@H](C)N(CC2CC2)C[C@H]1C	inactive
C[C@@H]1CCCCO[C@@H](CN(C)S(=O)(=O)c2ccc(Cl)cc2)[C@@H](C)CN([C@@H](C)CO)C(=O)c2cc(NC(=O)Nc3ccc(C(F)(F)F)cc3)ccc2O1	inactive
COc1ccc(CN(C)C[C@H]2OCCCC[C@H](C)Oc3ccc(NC(=O)Nc4ccc(C(F)(F)F)cc4)cc3C(=O)N([C@H](C)CO)C[C@@H]2C)cc1	active
[O-][NH2+][O-]	inactive
C[C@H]1CN([C@@H](C)CO)C(=O)c2cc(-c3cccnc3)cnc2O[C@H]1CN(C)Cc1ccc(-c2ccccc2)cc1	inactive
COc1ccc(S(=O)(=O)N(C)C[C@@H]2Oc3c(NC(=O)c4cnccn4)cccc3C(=O)N([C@@H](C)CO)C[C@H]2C)cc1	inactive
C[C@H](CO)N1C[C@H](C)[C@@H](CN(C)Cc2ccc(C(=O)Nc3ccccc3N)cc2)Oc2ccc(NS(=O)(=O)c3ccc(Cl)cc3)cc2C1=O	inactive
COc1ccc(CN(C)C[C@H]2OCCCC[C@H](C)Oc3ccc(NS(=O)(=O)c4ccc(Cl)cc4)cc3C(=O)N([C@H](C)CO)C[C@@H]2C)cc1	inactive
CC/C=C\C/C=C\C/C=C\C/C=C\C/C=C\C/C=C\CCC(=O)OCC	inactive
COc1ccc(S(=O)(=O)N(C)C[C@@H]2OCCCC[C@H](C)Oc3ccc(NC(=O)Nc4ccc(F)cc4)cc3C(=O)N([C@H](C)CO)C[C@@H]2C)cc1	inactive
Cc1noc(C)c1S(=O)(=O)N(C)C[C@H]1OCCCC[C@@H](C)Oc2ccc(NC(=O)Nc3ccc(C(F)(F)F)cc3)cc2C(=O)N([C@H](C)CO)C[C@@H]1C	active
COc1ccc([C@H]2CC=CC[C@H](C)Oc3ccccc3C(=O)N(C)[C@@H](Cc3ccccc3)C(=O)N2)c(OC)c1	inactive
CC(C)NCC(O)c1ccc(NS(C)(=O)=O)cc1.Cl (configuration not stated)	inactive
C[C@@H]1CN([C@@H](C)CO)C(=O)c2c(c3ccccc3n2C)-c2ccccc2CO[C@@H]1CN(C)C(=O)NC1CCCCC1	inactive
C[C@@H]1CN([C@H](C)CO)C(=O)c2cc(NC(=O)Nc3cccc4ccccc34)ccc2O[C@@H](C)CCCCO[C@@H]1CN(C)Cc1ccccc1	inactive
C[C@@H]1CCCCO[C@H](CN(C)Cc2ccc3c(c2)OCO3)[C@@H](C)CN([C@H](C)CO)C(=O)c2cc(NC(=O)Nc3ccccc3)ccc2O1	inactive
O=C(C[C@@H]1CC[C@@H](NS(=O)(=O)c2ccccc2)[C@@H](CO)O1)NCc1ccncn1	inactive
C[C@H]1CN([C@@H](C)CO)C(=O)c2cc(NC(=O)Nc3ccc(C(F)(F)F)cc3)ccc2O[C@H]1CN(C)S(=O)(=O)c1ccc(F)cc1	active
O=S(=O)(NCC[C@@H]1CC[C@@H](NS(=O)(=O)c2ccccc2Cl)[C@H](CO)O1)c1ccc(F)cc1	inactive
CCc1nc2c(C)cc(N3CCN(CC(=O)N4CC(O)C4)CC3)cn2c1N(C)c1nc(-c2ccc(F)cc2)c(C#N)s1	active
